# Measurements: ChEMBL document CHEMBL1157539, “Thousands of chemical starting points for antimalarial lead identification” (Nature, 2010)
# Assays:
# Format in all cases: functional
# Plasmodium falciparum [1] = test: GSK_TCMDC: Inhibition of Plasmodium falciparum 3D7 in whole red blood cells, using parasite LDH activity as an index of growth. Test compounds present at 2uM
# Plasmodium falciparum [2] = test: GSK_TCMDC: Inhibition of Plasmodium falciparum Dd2 in whole red blood cells, using parasite LDH activity as an index of growth. Test compounds present at 2uM
# HepG2 = test: GSK_TCMDC: Percent inhibition of human HepG2 cell line. Test compounds present at 10uM.
Structure (SMILES),Inhibition (Plasmodium falciparum [1]),Inhibition (Plasmodium falciparum [2]),Inhibition (HepG2)
Cc1[nH]c(C)c(-c2cc3ccccc3o2)c(=O)c1Cl,92%,13%,1%
COc1ccc2ncc(F)c(CCN3CCC(NCc4cnc5c(c4)NC(=O)CS5)CC3)c2c1.Cl,99%,16%,16%
C[C@H](NC(=O)c1cc(-c2ccc(C(C)(C)C)cc2)no1)C(=O)O.C[C@H](NC(=O)c1conc1-c1ccc(C(C)(C)C)cc1)C(=O)O,91%,97%,31%
CCOC(=O)C1CCN(CCCNC(=O)/C(=C/C=C/c2cc3cc(Cl)c(Cl)cc3[nH]2)OC)CC1,87%,78%,23%
CCCCCOc1ccc(C(=NC)N(CCCCC)CCCCC)c2ccccc12.I,96%,80%,70%
O=C(Nc1cccc(C(F)(F)F)c1)c1ccc(S(=O)(=O)NC2CCN(CC3CCCCC3)CC2)cc1.O=C(O)C(F)(F)F,83%,0%,25%
CCCn1c(O)nnc1SCC(=O)Nc1cc(Cl)ccc1Cl,88%,53%,0%
CNC(=O)c1cnc(Nc2ccc(OCC(O)CN(C)C)cc2)nc1Nc1cccc(OC)c1.O=C(O)C(F)(F)F (stereo not given),100%,97%,31%
COc1cc2c(cc1S(=O)(=O)c1ccc(NC(=O)c3cc4ccccc4s3)cc1)CCN(C)CC2,100%,88%,21%
CC(=O)Nc1cccc(C(=O)Nc2cccc(-c3csc(-c4nc5ccccc5[nH]4)c3)c2)c1,96%,97%,39%
CC(CCc1ccccc1)NCC(O)c1cccc([N+](=O)[O-])c1 (stereo not given),97%,98%,0%
CC1CN(c2cnn(Cc3cccc(NC(=O)Nc4ccc(-c5ccccc5)cc4)c3)c(=O)c2Cl)CC(C)N1.O=C(O)C(F)(F)F (stereo not given),100%,67%,6%
CC(C)Nc1cc(C(=O)N[C@@H](Cc2ccccc2)[C@H](O)CNC(C)(C)c2cccc(C(F)(F)F)c2)cc(N2CCCCS2(=O)=O)c1.O=CO,98%,98%,9%
N#CCCN1CCN(Cc2ccc(-c3cccc(-c4nc5cc(F)ccc5[nH]4)c3)cc2)CC1.O=C(O)C(F)(F)F,91%,17%,16%
Cc1cc(OCC2CCN(c3ncc(C(=O)NC4CC4)cc3Cl)CC2)ccc1F,96%,96%,16%
CS(=O)(=O)Cc1ccc(Nc2nccc(-c3c(-c4cccc(NC(=O)c5c(F)cccc5F)c4)nn4ncccc34)n2)cc1,97%,93%,86%
Cc1ccc(NC(=O)Nc2ccc(Cl)c(C(F)(F)F)c2)cc1-c1ccc(C(=O)Nc2ccncc2)cc1,99%,99%,77%
CC(Cl)=CCc1c(C)nc2c(ccc3ccccc32)c1O,96%,96%,24%
NC1CCN(Cc2cccc(-c3cccc(-c4nc5ccccc5[nH]4)c3)c2)C1.O=C(O)C(F)(F)F (stereo not given),100%,0%,14%
O=C(NCC1CC1)C1CCN(C(c2ccccc2)c2cc(F)cc(F)c2)CC1 (stereo not given),99%,95%,0%
COc1ccccc1C1CCN(Cc2csc(NC(=O)c3ccc(-c4ccc(C(F)(F)F)cc4)cc3)n2)CC1,85%,23%,62%
C[C@H](NC(=O)c1c(CN2CCC(N3CCCCC3)CC2)c(-c2ccccc2)nc2cc(O)ccc12)C1CCCCC1,99%,72%,77%
Cc1nccn1Cc1cc(C(C)(C)C)c(O)c(C(C)(C)C)c1,99%,0%,8%
Cc1oc(-c2ccccc2)nc1CCOc1ccc(C[C@H](Nc2ccccc2C(=O)c2ccccc2)C(=O)NCc2ccccn2)cc1,88%,54%,0%
CC(=O)c1ccc2c(c1)C(NC(=O)c1cccc(Cl)c1Cl)C(CO)C(C)(C)O2 (stereo not given),99%,44%,5%
